# Pf Dd2 inh: blocks in vitro growth of P. falciparum Dd2. P. falciparum Dd2 growth, SYBR Green, 72 h. Potency, µM (titrated, usually from 28.9 µM), for inactives: top-dose activity, negative = inhibition, actives largely listed as inhibitors. hit rate 4.3% among 120,000; active = well fitted inhibition curve with a large enough effect;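 note: plate controls were DMSO vehicle for no effect and reference drug for full effect; nearly all actives have a fitted effect of over 65% in size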
#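 Infected erythrocytes (Dd2, 0.3% parasitemia, 2.5% hematocrit final) are added to compound in RPMI-1640/Albumax II medium, grown 72 h at 37C in low oxygen, then lysed with saponin/Triton-X containing SYBR Green and read by fluorescence.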
# * marks the source's active call; other numbers are inactive results; i = inactive; [ ] = remark or other dose. The sample as a whole holds a higher share of hits than the screen did. Potency is the fitted concentration of half-maximal effect.
SMILES,Pf Dd2 inh
O=C(CCNc1c(-c2cccc(F)c2)nc2cnccn12)NCC1CCCO1 (stereo not given),i
COc1ccc(CN2C(=O)c3oc4ccccc4c(=O)c3C2c2ccc(O)cc2)cc1 (stereo not given),-28.4%
Cc1noc2c(-c3cccc(O)c3)cc(-c3ccccc3)nc12,-28.0%[44.1 µM]
Cc1cc(=O)n(CC(=O)Nc2ccc(C)c(Cl)c2)c(N2CCC(C)CC2)n1,-22.0%
CCc1ccc(S(=O)(=O)c2nnn3c2nc(N2CCC(C(N)=O)CC2)c2cc(Cl)ccc23)cc1,i
COc1ccc(CN2C(=O)CO[C@H](c3ccc(NC(=O)Nc4ccccc4)cc3)[C@H]2CO)cc1,i
CCc1ccc(C(=O)c2cn(Cc3ccc(F)cc3)c3cc(OC)c(OC)cc3c2=O)cc1,11.2µM*
O=C(NCc1nnc2cc(-c3nc(C4CC4)no3)ccn12)c1cccc(Cl)c1,i
CS(=O)(=O)N1CCCC(c2nc(-c3cccnc3)no2)CCNC(=O)CC1 (stereo not given),-12.1%
COc1ccc(-n2nc(C3CCN(Cc4cccnc4)CC3)[nH]c2=O)cc1,-13.4%
Cn1cnc(S(=O)(=O)N2CC[C@@H]3C(=O)NCCCCCCN(Cc4ccncc4)[C@@H]3C2)c1,15.2%
COc1ccccc1-c1nc2c(c(SCc3cccc(Cl)c3)n1)Cc1c(CO)cnc(C)c1O2,2.51µM*
C[C@@H]1CN(c2ccc3nnc(-c4ccccn4)n3n2)C[C@H](C)O1,21.1%[44.1 µM]
Cn1nnnc1SCCCNCc1cc(Br)ccc1OCc1ccccc1,11.2µM*
O=C(c1ccccc1)N1CCC2(COc3ccncc3[S+](=O)([O-])N2)C1 (stereo not given),5.2%
O=C(N1CCOCC1)N1CCn2c(nnc2C2CCNCC2)C1,41.6%
CC(C)(C)c1coc([C@@H]2COCCN2Cc2ccccc2)n1,-26.2%[44.1 µM]
O=C(NCC1(COc2cccnc2)C[C@@H](O)[C@@H](O)C1)Nc1cccnc1 (stereo not given in full),26.0%[44.1 µM]
COc1ccc(OC)c(NC(=O)N2c3ccccc3CC2c2nc(C3CC3)no2)c1 (stereo not given),-0.6%[5.79 µM]
COCC1CN(C)CC12CCN(Cc1cnn(C(C)C)c1)CC2 (stereo not given),9.4%
CC(C)c1ccc(NC(=O)CSC2=Nc3ccccc3C3=NC(CC(=O)NCc4cccs4)C(=O)N23)cc1 (stereo not given),11.5%
CC(c1ccc2c(c1)OCCO2)N(C)C(=O)c1ccc2nccn2c1 (stereo not given),9.2%
COc1ccc(Cl)cc1NC(=O)c1cc2ccc3ccc(C)[nH]c3c2n1,11.2µM*
COc1cccc(NC(=O)c2ccc3c(c2)CCN3S(C)(=O)=O)c1,20.8%
CCCCN(CC)CCCNC(=O)c1cc2c(=O)[nH]c3ccccc3c2n1C,8.91µM*
SMILES,Pf Dd2 inh
CCC1(N2CCN(C)CC2)CCN(C(=O)CCC2CCCC2)C1 (stereo not given),i
Cc1cc(C(=O)N2C[C@@H](Oc3ccccc3)C[C@@H]2C(=O)N2CCOCC2)nn1C,-6.5%
COc1cccc(-c2cn3c(n2)sc2cc(C(=O)NCCc4ccccc4)ccc23)c1,i
Cc1noc(-c2ccc(OC3CN(S(=O)(=O)c4cn(C)cn4)C3)cc2)n1,94.4%[5.79 µM]
CCn1cc(-c2ccc(OC)cc2)cc1C(=O)NC(C)c1cccnc1 (stereo not given),-21.6%
COc1cc(CN2CCN(c3ncnc4[nH]ccc34)CC2CCO)cc(OC)c1 (stereo not given),-8.3%
Cc1sc2nc(CCN)nc(N(C)CCCCN3CCOCC3)c2c1C,i
O=C(Nc1ccc([C@@H](O)[C@H]2COCC(=O)N2Cc2ccc(F)cc2)cc1)C1CCC1,i
COc1ccc(-c2nc3c(c(SCC(=O)N(C)c4ccccc4)n2)Cc2cc(C)ccc2O3)cc1,8.7%
CC(C)c1ccccc1OCC(=O)c1ccc2c(c1)N(CC(=O)N1CCOCC1)C(=O)CO2,i
Cc1cccc(CNCc2ccccc2OCC(O)CN2CCSCC2)c1 (stereo not given),1.58µM*
Cc1cccc(CN2C[C@@H](C(=O)O)C[C@H](C(=O)N3CCN(C)CC3)C2)n1,-5.6%
O=C(O)c1ccc2nc(-c3cc4cc(F)ccc4oc3=O)[nH]c2c1,-1.3%
COC(=O)C1=C(C)N=C2SC=C(CC(=O)NCCc3cccs3)N2C1c1cccc(OC)c1 (stereo not given),i
CN(Cc1cccnc1)C(=O)[C@H]1CN(Cc2ccccc2)C[C@H]1C(=O)O,i
COC[C@@H]1CN(C(=O)c2ccc(OC)cc2OC)C[C@H]1C(N)=O,16.2%
COC(=O)CNC(=O)N1CCCN(S(C)(=O)=O)C(c2ccccc2)CC(=O)NCC1 (stereo not given),0.0%
Cc1cc(C)c(NC(=O)COc2ccc3c(C)cc(=O)oc3c2)c(C)c1,i
COC(=O)c1ccccc1NC(=O)c1cc2c(-c3ccc(OC)c(OC)c3)nn(C)c2s1,13.6%
c1ccc(C2=NOC3(CCN(CC4CC4)CC3)C2)cc1,-28.4%[44.1 µM]
Cn1c(=O)c2c(-c3ccc(Cl)cc3)n(Cc3ccc(Cl)cc3)cc2n(C)c1=O,11.2µM*
OCC1(CN2CCCC2)CCN(Cc2cccc(O)c2)CC1,-6.0%
O=C(Cc1ccccc1)N1CCC(Oc2cnc3c(ccn3-c3cncnc3)c2)CC1,12.6µM*
Cc1ccccc1OCc1ccc(-c2nc(C#N)c(N3CCN(c4ccccc4)CC3)o2)o1,11.2µM*

# Screening results: PubChem, National Center for Advancing Translational Sciences (NCATS)
